# Assay outcomes as filed in PubChem.
# GalR3 antagonist = GalR3 antagonists in HEK293 cells, primary screen, cell-based, fluorescence readout; inhibition, % at 3 µM; AID 651719, 2012; HEK293 GalR3-CNG cAMP membrane potential fluorescence; galR3 body fused to GalR1 C-terminus; actives 0.44% (n = 360,000);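 active means inhibition above the screen-wide average plus 3 SD, cut at about 13% in these data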;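 further: forskolin and galanin both at EC90 stimulate the cells; cAMP rise reported by CNG channel membrane potential dye signal; 0% = forskolin plus galanin with DMSO and 100% = forskolin alone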
# SRC3 inh = SRC3 coactivator transcriptional activity inhibitors, primary screen, cell-based, luminescence; AID 588352, 2011; actives 0.17% (n = 360,000); inhibition, % at 3.6 µM; HEK293 GAL4-SRC3 luciferase reporter; Nuclear receptor coactivator 3 (Homo sapiens), Q9Y6Q9;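 active means inhibition above a per-campaign cutoff, the mean of all compounds plus 3 SD, cut at about 60% in these data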;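 further: 0% = DMSO-treated cells and 100% = gossypol-treated cells at 36 µM; higher means less SRC3-driven luciferase light from the GAL4 reporter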
# NCOA2 inhibitor = inhibition of GAL4-SRC2 driven luciferase reporter, primary screen, SRC2 inhibitor project, cell-based, luminescence. HEK293 GAL4-SRC2 luciferase reporter. inhibition, % at 9 µM. actives 0.17% (n = 370,000). AID 651957, 2012;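 active means inhibition above the mean inhibition of all tested compounds plus 3 SD, set per campaign, cut at about 52% in these data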;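 further: 0% = DMSO treated cells and 100% = cells given Gossypol at 36 µM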
# NR2F2 inh = NR2F2 transcriptional activity inhibitors, primary screen, cell-based, luciferase reporter, HEK293T, luminescence. COUP transcription factor 2 (Homo sapiens), P24468. HEK293T NGFI-A luciferase reporter. actives 0.7% (n = 370,000). inhibition, % at 8.6 µM;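 active means inhibition above a per-plate cutoff, mean inhibition of test wells between control levels plus 3 SD, cut at about 38% in these data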;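 further: cells cotransfected with COUP-TFII expression vector driving the NGFI-A reporter; 0% = median of COUP-TF2 test wells and 100% = reporter-only cells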
# NCOA1 inh = SRC1 coactivator transcriptional activity inhibitors, primary screen, cell-based, luminescence. HEK293 GAL4-SRC1 luciferase reporter. inhibition, % at 3.6 µM. actives 0.12% (n = 360,000);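 active means inhibition above the campaign mean plus 3 SD, with each screening campaign given its own cutoff, cut at about 60% in these data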;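 further: 0% = DMSO treated cells and 100% = gossypol at 36 µM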
# NR5A2 inv ag = LRH-1 (NR5A2) inverse agonists, primary screen, cell-based, luminescence, HEK293T, StAR-luciferase reporter; Nuclear receptor subfamily 5 group A member 2 (Homo sapiens), O00482; LRH-1 transfected, 24 h; inhibition, % at 3.6 µM; actives 0.13% (n = 360,000);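 active means inhibition above the mean inhibition of all tested compounds plus 3 SD, cut at about 73% in these data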;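 further: 0% = DMSO wells and 100% = reporter-only cells lacking LRH-1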
# GalR3 antag conf = GalR3 antagonist hit confirmation, cell-based, fluorescence, triplicate. actives 59% (n = 1,600). inhibition, % at 3 µM. HEK293 GalR3 CNG cAMP biosensor, membrane potential fluorescence; galR3 fused to GalR1 carboxy tail; challenged with forskolin and galanin at EC90. AID 652245, 2013. shares compounds with GalR3 antagonist;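 active means inhibition above the primary screen's cutoff, the mean inhibition of all screened compounds plus 3 SD, cut at about 13% in these data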;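 further: 0% = forskolin plus galanin and 100% = forskolin alone with DMSO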
# HEK-CNG parental = nonspecific cAMP agonists in parental HEK-CNG cells, counter-screen for GalR3 antagonist project, cell-based, fluorescence, high throughput | shares compounds with GalR3 antagonist | HEK293-CNG parental cells, cAMP membrane potential fluorescence; normalised: DMSO wells 0%, forskolin wells 100% | activation, % at 3 µM | actives 10% (n = 1,600) | AID 652268, 2013; in the data active means activation above about 1.3%
# The depositor's hits bear a star; · = no result shown. A selection: hits, their analogues and other compounds. The true share with any hit is near 1.1%.
SMILES,GalR3 antagonist,SRC3 inh,NCOA2 inhibitor,NR2F2 inh,NCOA1 inh,NR5A2 inv ag,GalR3 antag conf,HEK-CNG parental
CC(C)CC(=O)/C=C/n1c(=S)oc2ccccc21,-2,-5,-20,-15,-4,-3,·,·
Cc1cccc(NC(=O)C(C)C(=O)c2ccccc2)c1 (configuration not stated),-10,1,15,-4,10,2,·,·
Cc1ccccc1CN1CCCCC(NC(=O)c2ccccc2C)C1=O (configuration not stated),·,·,-8,3,·,·,·,·
COc1ccc(C2=Nn3c(nnc3-c3ccccc3OC)SC2)cc1OC,38*,-34,7,-117,-53,44,46*,1.5*
Nc1nc2c(ncn2[C@@H]2O[C@H](C(=O)N[C@H](Cc3ccccc3)C(=O)O)[C@@H](O)[C@H]2O)c(=O)[nH]1,-6,·,9,3,·,·,·,·
COc1cccc(C2=NOC(C(=O)NCC3CCCO3)C2)c1 (configuration not stated),35*,10,-10,-10,-5,-8,8,0
CCCOc1ccc(Cn2c(=O)oc3ccc(C)cc32)cc1OC,14*,1,17,12,-46,7,0,0
Cc1sc2nc(SC3CCOC3=O)n(Cc3ccccc3)c(=O)c2c1C (configuration not stated),-4,12,3,-7,-64,-10,·,·
COc1cc(N=C2C(=O)N3c4c(cccc42)C(C)=CC3(C)C)cc(OC)c1,-1,0,14,-7,-15,-20,·,·
CCOC(=O)N(C)[C@H]1C[C@H]2c3cc(-c4ccccc4C)ccc3CCN2C[C@H]1[C@H](C)O,95*,·,25,61*,·,·,2,0
O=C(C1CCN(c2nc(-c3ccc(Br)cc3)cs2)CC1)N1CCNCC1,·,·,·,-31,·,·,·,·
Cc1onc(-c2ccccc2)c1-c1nc2ccccc2c(=O)o1,16*,-2,27,-25,-21,3,13*,2.0*
COc1cccc(NC(=S)N(CCCN2CCCC2)Cc2ccco2)c1,21*,16,-4,6,-2,-24,1,1
Cc1nnc(N/N=C/c2ccc([N+](=O)[O-])cc2)n1N,15*,4,-26,21,7,8,4,0
Cc1nc(SCc2nc3ccccc3[nH]2)c2oc3ccccc3c2n1,1,17,-9,-20,6,-3,·,·
O=C(CSC1=NCCS1)N1CCN(c2ccc(Cl)cc2)CC1,45*,15,14,36,7,44,46*,0
CCOc1ccccc1C(=O)Nc1ccc(C(=O)NCC2COc3ccccc3O2)cc1 (configuration not stated),·,·,5,7,·,·,·,·
O=C(Nc1nc(Cc2ccccc2)c(-c2ccccc2)n1Cc1ccccc1)c1ccccc1,·,·,-12,7,·,·,·,·
COc1ccc(OC)c(S(=O)(=O)N2CCCCC2C(=O)N2CCN(c3ccccn3)CC2)c1 (configuration not stated),14*,3,5,-4,-22,23,4,0
O=C(N/N=C(\c1ccccc1)c1cccnc1)c1cccc(F)c1,42*,58,-7,-23,48,71,38*,0
O=C(Cn1nnc(-c2ccccc2F)n1)Nc1ccc(F)cc1F,·,·,-6,4,·,·,·,·
COC(=O)[C@]12C[C@H](CC(=O)NCc3cccs3)C(=O)N(Cc3ccc4c(c3)OCO4)C1=C[C@H](C(C)C)O[C@@H]2C1CC1,·,·,4,5,·,·,·,·
O=C(CSc1nnc(-c2cccnc2)n1-c1ccccc1)Nc1ccc(OCc2ccccc2)cc1,·,·,-2,-2,·,·,·,·
COc1ccc(N(CC(=O)N/N=C/c2ccc(OC)c(OC)c2)S(=O)(=O)c2ccccc2)cc1,14*,-8,-17,-9,-53,-2,34*,0
CCOC(=O)[C@]12CCCCC/C=C\1N(CCc1ccc(Cl)cc1)C(=O)[C@H]2CC(=O)N1CCN(C(=O)c2ccco2)CC1,·,·,13,-1,·,·,·,·
SMILES,GalR3 antagonist,SRC3 inh,NCOA2 inhibitor,NR2F2 inh,NCOA1 inh,NR5A2 inv ag,GalR3 antag conf,HEK-CNG parental
COc1ccc(NC(=O)c2ccc(-c3c(C)noc3C)c3ccoc23)cn1,44*,-22,-88,-82,-1,-25,8,1
CCCCC[C@H](O)/C=C/[C@H]1CCC(=O)[C@@H]1CCCCCCC(=O)N1CCCCC1CO (some centres not stated),79*,29,11,-8,22,18,97*,0
Cc1nc(C)n(CCNS(=O)(=O)c2ccc(C)c(C)c2)n1,18*,3,5,-1,16,17,-4,0
COc1cc(/C=C/C2=NNC(=O)CC2)cc(OC)c1OC,20*,1,-62,-26,-16,-6,16*,0
CC(=O)c1c(N2CCCCC2)nc(=S)n(-c2ccccc2)c1C,·,-21,-54,-32,-15,-53,0,1
Cc1ccc(CN2CCN(/N=C/c3ccc(C(F)(F)F)cc3)CC2)cc1,16*,4,-1,9,17,31,3,0
O=S1(=O)c2c(cccc2N2CCSCC2)Oc2ccccc2CN1Cc1cn(Cc2cccc(C(F)(F)F)c2)nn1,·,·,10,0,·,·,·,·
C=CCN(CC=C)C(=O)COC(=O)c1ccc(Sc2ncn[nH]2)c([N+](=O)[O-])c1,13*,4,-22,1,-7,-7,5,0
COc1ccccc1CC(=O)N1CCCc2ccccc21,·,20,9,17,-2,0,3,1
Cc1ccc(O)c(N=Cc2cc(Cc3ccccc3)cc([N+](=O)[O-])c2O)c1,13*,2,3,-1,-17,10,10,0
